Here are results for five compounds from PubChem BioAssay (NCI).

Where “and” joins values, the source holds several entries; their conditions need not be identical. Equal values may be shown once. Compounds without any hit were thinned out: in the full panel of roughly 83,000, 20% have a hit.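 96-well plates, one dose, 48 hours. Percent growth reported; active if below 10.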 Calls of active or inactive are those of the source.

Common to all, as to experiment: NCI-60 one-dose screen, 48 h (100 = growth as untreated, 0 = no growth, -100 = all killed)
Holding throughout (settings): 10 µM unless noted

Experiment [1] has as its system SR leukemia.
Experiment [2] deals with RPMI-8226 leukemia.
Experiment [3] has as its system OVCAR-8 ovarian.
The test system of experiment [4] is OVCAR-5 ovarian.
Experiment [5] deals with OVCAR-4 ovarian.
Experiment [6] deals with SK-OV-3 ovarian.
The subject of experiment [7] is IGROV1 ovarian.
The test system of experiment [8] is OVCAR-3 ovarian.
For experiment [9], the system named is HS 578T breast.
Experiment [10] concerns NCI/ADR-RES ovarian.
The test system of experiment [11] is T-47D breast.
Experiment [12] concerns BT-549 breast.
Experiment [13] relates to MDA-MB-435 melanoma.
The subject of experiment [14] is SW-620 colon.
Experiment [15] has as its system MCF7 breast.
The test system of experiment [16] is HCT-116 colon.
Experiment [17] deals with HCC-2998 colon.
Experiment [18] deals with KM12 colon.

For the compound `CC(C)(O)Cn1cc(-c2ccc3nc(OC4CC4)ccc3c2)c2c(N)ncnc21`, the growth in experiment [1] is 49.9% (inactive) and 21% (inactive); in experiment [2], 55.3% (inactive) and 39.9% (inactive); in experiment [3], 90.2% (inactive) and 63.6% (inactive); in experiment [4] it was 84.7% (inactive) and 48.4% (inactive); in experiment [5] it was 96.3% (inactive) and 63.1% (inactive); in experiment [6], 83.4% (inactive) and 57.9% (inactive). The growth is 74% (inactive) and 42.2% (inactive) in experiment [7]; 109% (inactive) and 69.8% (inactive) in experiment [8]; 71.1% (inactive) and 31.9% (inactive) in experiment [9]; 94.9% (inactive) and 67.1% (inactive) in experiment [10]; 47.6% (inactive) and 5.84% (active) in experiment [11]; 84.7% (inactive) and 66.4% (inactive) in [12]. The growth is 93.7% (inactive) and 61% (inactive) in experiment [13]; 97.4% (inactive) and 63.8% (inactive) in [14]; 69.6% (inactive) and 39.6% (inactive) in [15]; 70.3% (inactive) and 52.4% (inactive) in [16]; 99.7% (inactive) and 89.4% (inactive) in [17]; 84.1% (inactive) and 56.8% (inactive) in experiment [18].

Regarding `CNc1cc(-c2cccc(OC(F)(F)F)c2)nc2ccc(N3CCCC3)cc12`, the growth in experiment [1] was -33.9% (active) and -44.7% (active) and -14.6% (active); in experiment [2], -51.4% (active) and -43.5% (active) and -37.5% (active); in [3], 34.7% (inactive) and -26.3% (active) and -2.97% (active); in experiment [4] it was 55.7% (inactive) and 12.4% (inactive) and 50% (inactive); in [5], 53.1% (inactive) and -27.1% (active) and 22% (inactive); in experiment [6], 93.5% (inactive) and 55.3% (inactive) and 92.4% (inactive). Besides, the growth in [7] was 35.5% (inactive) and -14.9% (active) and 53.2% (inactive); in experiment [8], 85.7% (inactive) and -90.8% (active) and 84.8% (inactive); in [9], 88.4% (inactive) and 47.5% (inactive) and 75.7% (inactive); in experiment [10], 59% (inactive) and 20.9% (inactive) and 21.3% (inactive); in experiment [11], -40.3% (active) and -55% (active) and -40.4% (active); in experiment [12] it was -81.3% (active) and 74.1% (inactive) and 76.4% (inactive). The growth was 35.8% (inactive) and -86.4% (active) and -70.6% (active) in experiment [13]; 5.95% (active) and -18.2% (active) and 0.371% (active) in [14]; 3.84% (active) and -19.7% (active) and 0.755% (active) in experiment [15]; -76% (active) and -90.3% (active) and -76.6% (active) in experiment [16]; 25.9% (inactive) and -53.7% (active) and -32.7% (active) in experiment [17]; 12.5% (inactive) and -3.68% (active) and 1.48% (active) in experiment [18].

`CN1CCN(c2ccc3nc(-c4c(N)c5c(F)cccc5[nH]c4=O)[nH]c3c2)CC1`: the growth in [1] was -11.8% (active) and 1.99% (active); in [2], 47.5% (inactive) and 53.7% (inactive); in experiment [3], 35.4% (inactive) and 28.2% (inactive); in [4], 56.1% (inactive) and 61.3% (inactive); in [5], 64.7% (inactive) and 53.9% (inactive); in [6] it was 1.69% (active) and 24.6% (inactive). Further, the growth in [7] was 13.9% (inactive) and 13.5% (inactive); in [8] it was 53.5% (inactive) and 48.2% (inactive); in [9] it was 2.57% (active); in [10] it was 41% (inactive) and 47% (inactive); in [11], 71.6% (inactive) and 64.4% (inactive); in experiment [12], -66% (active) and 49.3% (inactive). Moreover, the growth in experiment [13] was 26.6% (inactive) and 16.1% (inactive); in [14], 14.3% (inactive) and 15.8% (inactive); in experiment [15], 14.8% (inactive) and 14.7% (inactive); in [16] it was 19.1% (inactive) and 3.86% (active); in [17], 38.2% (inactive) and 44.8% (inactive); in [18], 12.8% (inactive) and 13.7% (inactive).

For `O=Nc1ccc(O)cc1`, the growth in experiment [1] is 79.4% (inactive) and 74.3% (inactive); in [2], 97.6% (inactive) and 103% (inactive); in experiment [3], 106% (inactive) and 92.4% (inactive); in experiment [4], 105% (inactive) and 98.9% (inactive); in experiment [5], 108% (inactive) and 106% (inactive); in experiment [6], 108% (inactive) and 107% (inactive). Besides, the growth in [7] was 91.7% (inactive) and 82% (inactive); in experiment [8], 89.2% (inactive) and 97.7% (inactive); in [9], 104% (inactive) and 96.6% (inactive); in [10], 89.3% (inactive) and 84.6% (inactive); in experiment [11], 87.5% (inactive) and 85.2% (inactive); in experiment [12] it was 83% (inactive). For the same compound, the growth is 104% (inactive) and 108% (inactive) in [13]; 86.1% (inactive) and 94.1% (inactive) in experiment [14]; 84.6% (inactive) and 93.4% (inactive) in experiment [15]; 103% (inactive) and 78.3% (inactive) in experiment [16]; 101% (inactive) and 104% (inactive) in experiment [17]; 101% (inactive) and 94.7% (inactive) in experiment [18].

For `CCCCCn1sc(=O)n(Cc2ccc(CNC(=O)C(C)c3ccc(CC(C)C)cc3)cc2)c1=O` (stereo not given), the growth in experiment [1] is 104% (inactive) and 1.27% (active); in experiment [2] it was 99.7% (inactive) and -24.6% (active); in [3], 92.5% (inactive) and -15% (active); in experiment [4] it was 103% (inactive) and -53.7% (active); in experiment [5] it was 90% (inactive) and -47.6% (active); in experiment [6] it was 97.1% (inactive) and 70.2% (inactive). Also, the growth is 106% (inactive) and -83.2% (active) in [7]; 102% (inactive) and -75.4% (active) in experiment [8]; 98.4% (inactive) and -7.35% (active) in experiment [9]; 99.8% (inactive) and -17.6% (active) in experiment [10]; 86.4% (inactive) and -44.8% (active) in [11]; 99.1% (inactive) and -82.4% (active) in experiment [12]. Besides, the growth was 98.1% (inactive) and -61.5% (active) in experiment [13]; 87.6% (inactive) and -73.1% (active) in experiment [14]; 93.2% (inactive) and -43.1% (active) in experiment [15]; 103% (inactive) and -82.6% (active) in [16]; 105% (inactive) and -64.3% (active) in experiment [17]; 88.7% (inactive) and -14.3% (active) in experiment [18].
